Experimental findings from PubChem BioAssay (NCATS) are described below.

Results filed as inconclusive are left out. A number with no mark means an inactive call. Calls of active or inactive are those of the source. Calls come from the whole dose curve; as a rule, active = well fitted curve in the direction sought with a large enough effect; inconclusive = small, poorly fitted or top-dose-only effect, or another doubt; inactive = no such curve, though single readings can be large; an effect the other way counts as inactive or inconclusive.

The target in assay [1] is Cellular tumor antigen p53 (Homo sapiens) (UniProt P04637). Briefly: Primary qHTS for small molecule compounds that upregulate eGFP-tagged delta133p53alpha (in N-terminal) cells. (AID 2060322).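 For activation: cells pre-induced with doxycycline then dosed without doxycycline; 0% = DMSO vehicle and 100% = reference activator.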 Note: nearly all actives have a fitted effect of over 75% in size. Note: potency is the fitted concentration of half-maximal effect. The note with it: NCI-H358 eGFP-delta133p53alpha fluorescence, 24 h; activation: hits give high values. An outline of the steps:
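NCI-H358 cells pre-induced 24 h with 10 ng/ml doxycycline for eGFP-delta133p53alpha, plated dox-free and exposed 24 h at 37C to titrated compounds. Fixed, Hoechst-stained; gated GFP peak intensity by laser scanning cytometry, normalized to DMSO (0%) and 57.5 uM 5-azacytidine (100%).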
(In general: Quantitative high-throughput screening tests each substance at several concentrations.)

Assay [2] concerns the target Aldehyde dehydrogenase, mitochondrial (Homo sapiens) (UniProt P05091). Briefly: qHTS for Inhibitors of the Aldehyde Dehydrogenase Family (ALDH2) Primary screen (AID 2061308).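 Note: plate controls were vehicle for no effect and reference inhibitor for full effect; nearly all actives have a fitted effect of over 55% in size.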 The note with it: ALDH2 enzyme inhibition qHTS, 1536-well; series mostly up to 56 µM.
Assay [3] concerns the target Retinaldehyde dehydrogenase 3 (Homo sapiens) (UniProt P47895). Briefly: qHTS for Inhibitors of the Aldehyde Dehydrogenase Family (ALDH1A3) Primary screen (AID 2061315).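 Note: plate controls were DMSO vehicle for no effect and reference inhibitor for full effect.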 The note with it: ALDH inhibition qHTS; series mostly up to 56 µM.

Cellular tumor antigen p53 (Homo sapiens), sequence (P04637 whole entry, looked up): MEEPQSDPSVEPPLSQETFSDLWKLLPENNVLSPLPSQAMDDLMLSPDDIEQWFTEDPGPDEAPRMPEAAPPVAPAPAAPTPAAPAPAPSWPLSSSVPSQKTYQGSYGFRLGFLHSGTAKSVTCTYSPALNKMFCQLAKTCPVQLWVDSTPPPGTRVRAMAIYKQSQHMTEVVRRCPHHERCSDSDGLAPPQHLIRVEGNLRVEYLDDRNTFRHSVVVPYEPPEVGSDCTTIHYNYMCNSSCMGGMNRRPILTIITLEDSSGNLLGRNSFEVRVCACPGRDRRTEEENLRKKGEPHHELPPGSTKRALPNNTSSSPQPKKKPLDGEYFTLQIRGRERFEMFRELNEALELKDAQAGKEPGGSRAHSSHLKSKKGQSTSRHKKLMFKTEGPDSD

For `C=CC(=O)Nc1cc(Nc2nccc(-c3c[nH]c4ccccc34)n2)c(OC)cc1N(C)CCN(C)C`, the Potency in assay [1] was 10.7 µM (active). Also, the Potency entry in assay [2] and in assay [3] was “inactive” each time.
For `CC1(C)CC[C@]2(C(=O)O[C@@H]3O[C@H](CO)[C@@H](O)[C@H](O)[C@H]3O)CC[C@]3(C)C(=CCC4[C@@]5(C)C[C@H](O)[C@H](O[C@@H]6OC[C@@H](O)[C@H](O)[C@H]6O)[C@@](C)(CO)C5CC[C@]43C)C2C1` (stereo partly drawn), in assay [1], the activation was 11.6%. Moreover, the Potency entry in assay [2] and in assay [3] was “inactive” throughout.
For `CN(C)CC1CCOC1(c1ccccc1)c1ccccc1` (stereo not drawn), the activation in assay [1] was -7%. The Potency entry in assay [2] and in assay [3] was “inactive” each time.
In the case of `C=C1C(=O)O[C@@H]2C=C(COC(C)=O)CC/C=C(\CO)CC[C@@H]12`, the activation in assay [1] is 3.82%. Besides, the Potency entry in assay [2] and in assay [3] was “inactive” throughout.
Take `CC1(C)SC2C(NC(=O)[C@H](C(=O)O)c3ccsc3)C(=O)N2C1C(=O)O` (stereo partly drawn): the activation in assay [1] was 3.67%. The Potency result in assay [2] and in assay [3] was “inactive” in each case.
Regarding `CC(C)OC(=O)N1CCC(Oc2ncnc3c2cnn3-c2ccc(S(C)(=O)=O)cc2F)CC1`, in assay [1], the activation is 4.3%. In addition, the Potency entry in assay [2] and in assay [3] was “inactive” in each case.
As to `CCN1CCC[C@@H]1CNC(=O)c1ccc2c(c1)NC(=O)c1cccc(C)c1S2`, the activation in assay [1] is 19.7%. For the same molecule, the Potency result in assay [2] and in assay [3] was “inactive” throughout.
For the molecule `C=CC1(C)C=C2C(=O)OC(=O)C3=C(CCCC3(C)C)C2(O)CC1` (stereo not drawn), in assay [1], the activation is -22.9%. In addition, the Potency entry in assay [2] and in assay [3] was “inactive” each time.
`Cc1ccc(C2(COC(=O)C(C)C)CO2)c(OC(=O)C(C)C)c1` (stereo not drawn): the activation in assay [1] was 3.82%. The Potency result in assay [2] and in assay [3] was “inactive” throughout.
In the case of `CCCCc1ccc(NS(=O)(=O)c2ccc(F)cc2)cc1`, the activation in assay [1] was -9.55%. The Potency entry in assay [2] and in assay [3] was “inactive” each time.
With `CC12CCC(OC3OC(CO)C(O)C(OC4OC(CO)C(O)C(O)C4O)C3O)CC1=CCC1C2CCC2(C)/C(=C3/COC(=O)C3)CCC12O` (stereo not drawn), the activation in assay [1] is -13%. Moreover, the Potency entry in assay [2] and in assay [3] was “inactive” each time.
Regarding `COc1cc2c(cc1OC)N1C(=O)C[C@]34C=CCN5CC[C@@H]2[C@@H](CC3)[C@]514`, in assay [1], the activation is 3.05%. Also, the Potency result in assay [2] and in assay [3] was “inactive” throughout.
Consider `Clc1ccc(Nc2nc3ccccc3c3nc(C4CCCCC4)[nH]c23)cc1Cl`, for which the activation in assay [1] was 22%. The Potency entry in assay [2] and in assay [3] was “inactive” in each case.
`CC[C@]1(O)CC2CN(CCc3c([nH]c4ccccc34)[C@@](C(=O)OC)(c3cc4c(cc3OC)N(C=O)[C@H]3[C@@](O)(C(=O)OC)[C@H](OC(C)=O)[C@]5(CC)C=CCN6CC[C@]43[C@@H]65)C2)C1` (stereo partly drawn): the activation in assay [1] is -0.333%. The Potency entry in assay [2] and in assay [3] was “inactive” throughout.
On to `CCC(C)C(=O)OC1CC(C)C=C2C=CC(C)C(CCC(O)CC(O)CC(=O)O)C21` (stereo not drawn), for which the activation in assay [1] was -1.53%. Besides, the Potency entry in assay [2] and in assay [3] was “inactive” each time.
In the case of `CC(C)(C)NC(=O)[C@@H](c1cccnc1)N(C(=O)c1ccco1)c1ccc(C(C)(C)C)cc1`, the activation in assay [1] was 5%. In addition, the Potency result in assay [2] and in assay [3] was “inactive” in each case.
With `CC1(C)CC[C@]2(C(=O)O[C@@H]3O[C@H](CO)[C@@H](O)[C@H](O)[C@H]3O)CC[C@]3(C)C(=CCC4[C@@]5(C)CC[C@H](O[C@H]6O[C@H](CO)[C@@H](O)[C@H](O[C@@H]7O[C@H](CO)[C@@H](O)[C@H](O)[C@H]7O)[C@H]6O)C(C)(C)C5CC[C@]43C)[C@@H]2C1` (stereo partly drawn), the activation in assay [1] was 15.3%. The Potency result in assay [2] and in assay [3] was “inactive” in each case.
Regarding `CCOC(=O)C(CCc1ccccc1)NC(C)C(=O)N1C(=O)N(C)CC1C(=O)O` (stereo not drawn), in assay [1], the activation was -5.25%. The Potency entry in assay [2] and in assay [3] was “inactive” throughout.
Consider `CCC(CCO[C@@H]1O[C@H](CO[C@H]2OC[C@](O)(CO)[C@H]2O)[C@@H](O)[C@H](O)[C@H]1O)C(C)(C)O` (stereo partly drawn), for which the activation in assay [1] was -6.87%. For the same molecule, the Potency result in assay [2] and in assay [3] was “inactive” in each case.
`CCOC(=O)Cn1cccc1-c1nc(-c2ccc(OC)cc2)c(-c2ccc(OC)cc2)s1`: in assay [1], the activation was 27.6%. The Potency entry in assay [2] and in assay [3] was “inactive” each time.
For `C=C1C(=O)OC2CC(C)C(CCC(C)=O)=CCC12` (stereo not drawn), the Potency in assay [1] is 16.9 µM (active). The Potency entry in assay [2] and in assay [3] was “inactive” throughout.
`Cc1cc(-c2ncc(-c3cccnc3)cc2/C=C/c2ccccc2)cnc1-c1cccnc1`: in assay [1], the activation is 15.7%. Moreover, the Potency entry in assay [2] and in assay [3] was “inactive” in each case.
For `CC(=O)O[C@H]1CC[C@@]2(CI)C(=CC[C@@H]3[C@@H]2CC[C@]2(C)[C@@H]([C@H](C)CCCC(C)C)CC[C@@H]32)C1`, the activation in assay [1] is 21.7%. In addition, the figures for the activity change, negative = inhibition in assay [2] and in assay [3] were -4.11% [at 11.2 µM] and 5.91% [at 11.2 µM], respectively.
Consider `O=C(O)CCc1cc2ccoc2cc1O[C@@H]1O[C@H](CO[C@@H]2OC[C@](O)(CO)[C@H]2O)[C@@H](O)[C@H](O)[C@H]1O`, for which, in assay [1], the activation is -11.5%. For the same molecule, the Potency result in assay [2] and in assay [3] was “inactive” in each case.
Consider `CC1=CC(=O)CC(C)(C)[C@@]1(O)/C=C/C(C)O[C@@H]1O[C@H](CO)[C@@H](O)[C@H](O)[C@H]1O` (stereo partly drawn), for which, in assay [1], the activation was 15.3%. Moreover, the Potency entry in assay [2] and in assay [3] was “inactive” throughout.
Turning to `CC(C)C[C@@H](N)C(=O)N[C@H]1C(=O)N[C@@H](CC(N)=O)C(=O)N[C@H]2C(=O)N[C@H]3C(=O)N[C@H](C(=O)N[C@H](C(=O)O)c4cc(O)cc(O)c4-c4cc3ccc4O)[C@H](O)c3ccc(c(Cl)c3)Oc3cc2cc(c3O[C@@H]2O[C@H](CO)[C@@H](O)[C@H](O)[C@H]2O[C@H]2C[C@](C)(N)[C@H](O)[C@H](C)O2)Oc2ccc(cc2Cl)[C@H]1O`, the activation in assay [1] was 6.33%. The Potency result in assay [2] and in assay [3] was “inactive” each time.
